Assay results from PubChem BioAssay (NCI).
About 83,000 compounds went through this panel and 20% of them were active in at least one assay; those are over-represented in the sample as a whole.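 For each line, cells grew in 96-well plates with the test compound present at a single concentration for 48 hours.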 A number with no mark means an inactive call. Activity calls are given as the source filed them.

Each compound was assayed on SNB-19 CNS (assay: NCI-60 one-dose screen, 48 h (100 = growth as untreated, 0 = no growth, -100 = all killed)). Settings: 10 µM unless noted.
Description: Growth inhibition of the SNB-19 human tumor cell line is measured as a screen for anti-cancer activity. Cells are grown in 96 well plates and exposed to the test compound for 48 hours. Compounds are tested at a single concentration, which is 10^-5 M for most compounds. The reported endpoint is percent growth (GI% or GIPRCNT), where numbers from 0 - 100% represent growth inhibition, and numbers from -100% - 0 represent cell death. For example, a value of 40 represents 60% growth inhibition. A value of 0 means no net growth occurred over the course of the experiment. A value of -40 indicates 40% of cells at the beginning of the experiment died by the end of the experiment. A value of -100 means all cells are dead at the end of the experiment.
NCI-60 Human Tumor Cell Lines Screen was performed using the standard one-dose NCI protocol, which is described in more detail at https://dtp.cancer.gov/discovery_development/nci-60/default.htm.
Compounds with GIPRCNT values below 10 were considered active. Activity score was based on GIPRCNT using the following formula: […]
Score is 0 for GIPRCNT values of 100 or above, 50 for GIPRCNT values of 0, and 100 for GIPRCNT values of -100.
`C/C(=N\O)C(=O)NCCCCCC(=O)Nc1ccccc1` showed a growth of 99.3%.
For `Cn1cc(-c2nc(-c3c[nH]c4ccncc34)cs2)c2cc(Br)ccc21`, the growth was -76% (active).
With `COc1cc(C#Cc2ccc(=O)oc2C#Cc2ccccc2)cc(OC)c1OC` the growth was 92.9%.
In the case of `CCCCCCCCn1ccc2cc(NC(=O)Cn3cc(CN4CCC(C)CC4)nn3)ccc21`, the growth is reported as -34.8% (active).
Work on `COc1cc(/C=N/Nc2ccccc2F)cc(OC)c1OC` yielded a growth of 98.3%.
`O=C(Nc1cccnc1Nc1ccc(Cl)cc1)c1cn(Cc2ccc(F)cc2)nn1` gave a growth of 95.9%.
`COc1ccc(/C=C/C(=O)c2ccc(Nc3nc(Nc4ccc(F)cc4)nc(Nc4ccc(Cl)cc4)n3)cc2)cc1` gave a growth of 115%.
`COc1ccc(-c2cc(C(=O)N3N=C(c4ccc(N)cc4)CC3c3ccccc3)c3ccccc3n2)cc1` (stereo not given) gave a growth of 47.8%.
With `OC(c1ccccc1)(c1ccccc1)c1ccccc1-c1ccccc1` the growth was 94%.
`Cc1cc(F)ccc1S(=O)(=O)Nc1cc(-c2c(O)ccc3ccccc23)c(O)c2ccccc12` was tested, and the growth was 37.4%.
Work on `CC(C)c1ccc(C(=O)Nc2sc3cc(O)ccc3c2C#N)cc1` yielded a growth of 36%.
For `COc1ccc(C(c2cc(OC)c(OC)c(OC)c2)N2CCCC2)cc1` (stereo not given), the growth was 90.5%.
`Cc1ccc(N=Nc2c(N)nn(-c3ccccc3)c2N)cc1` gave a growth of 46.7%.
`COP(=O)(OC)c1nnn(-c2cccc([N+](=O)[O-])c2)c1C` was tested, and the growth was 105%.
`CCCCc1oc2ccccc2c1C(=O)c1ccc(O)cc1` gave a growth of 91.1%.
Work on `C/C(C=O)=C\c1ccc2c(c1)OCO2` yielded a growth of 111%.
Work on `CC(C)c1ccc(-n2c(=S)[nH]c3sc4c(c3c2=O)CCC(=O)C4)cc1` yielded a growth of 26.4%.
`CCCn1c(=S)sc2c1nc(C)n1c(Nc3ccccc3)nnc21` gave a growth of 70.8%.
`CCOC(=O)/C=C/c1c(C)[nH]c(=O)[nH]c1=O` gave a growth of 93.4%.
For `O=C1Nc2ccccc2/C1=C/c1cn(C[C@@H](O)Cn2c3ccccc3c(=O)c3ccccc32)c2ccccc12`, the growth was 73.1%.
In the case of `O=C1Nc2ccc(F)cc2/C1=C\c1nc(-c2ccccc2F)n2ccccc12`, the growth is reported as 94.3%.
With `COc1cc2nc(Nc3cccc(F)c3)nc(Nc3cc(C)[nH]n3)c2cc1OC` the growth was -89.2% [20 µM] (active).
`c1ccc(CCc2ccccc2-c2cc(-c3ccccc3)on2)cc1` was tested, and the growth was 90.3%.
`CN1C(=O)/C(=C/c2ccc(C(=O)Nc3ncc(Cc4ccc(F)cc4)s3)cc2)SC1=S` showed a growth of 60.5%.
For `O=C(CCCCCCN1CC(=O)N2[C@@H](C3CCCCC3)c3[nH]c4ccccc4c3C[C@H]2C1=O)NO`, the growth was 74.6%.
Compound `CCCCCCCCCCCCCCCCOC(=O)c1c(C)[nH]c(/C=C2\N=C(c3ccc[nH]3)C=C2OC)c1C` has a growth of 84.6%.
Compound `COc1ccc(NC(=O)c2ccc(C(=O)Nc3ccc(OC)cc3OC)cc2)c(OC)c1` has a growth of 50.9%.
Work on `O=C(N/N=C/c1ccc([N+](=O)[O-])cc1)c1ccc2nc(-c3ccc(Cl)cc3)[nH]c2c1` yielded a growth of 52%.
In the case of `CO[C@H](C(=O)[C@@H](O)[C@@H](C)O)[C@@H]1Cc2cc3cc(O[C@H]4C[C@@H](O[C@H]5C[C@@H](O)[C@H](O)C(C)O5)[C@H](O)C(C)O4)c(C)c(O)c3c(O)c2C(=O)[C@H]1O[C@H]1C[C@@H](O[C@H]2C[C@@H](O[C@H]3C[C@@H](OC)[C@H](O)C(C)O3)[C@@H](O)C(C)O2)C(O)(O)C(C)O1` (stereo not given in full), the growth is reported as 11.8%.
`CCCCCCCCCCCCCCCCCCOc1ccccc1CC(=O)OCC[N+]1(C)CCOCC1` gave a growth of 54.4%.
With `CCOC(=O)c1c(C)c2c(n1C)CSc1cc(S(=O)(=O)c3ccccc3)c(=O)[nH]c1-2` the growth was 43.3% [100 µM].
`O=C(CCCCl)NNc1nccc(Nc2ccc(S(=O)(=O)Nc3ccncc3)cc2)n1` gave a growth of 106%.
`COc1ccc(-c2cc(-c3cc(OC)c(OC)c(OC)c3)c(C#N)c(=O)n2CCCCCC(=O)NO)cc1` was tested, and the growth was 89.8%.
Work on `O=C(Nc1ccccc1)c1sc(-c2ccccc2)cc1O` yielded a growth of 101%.
With `CC1=NN(c2ccc(Cl)cc2)CC1(C)N=O` (stereo not given) the growth was 97.9%.
`Cc1cc(N2CCN(C)CC2)nc(NCc2cc(Nc3ccnc4cc(Cl)ccc34)ccc2F)n1` gave a growth of 34.3%.
For `COc1ccc(-c2cc(-c3ccc(OC)cc3)nc(NCCCNc3ccnc4cc(Cl)ccc34)n2)cc1`, the growth was 93.3%.
With `C=C1C(=O)O[C@H]2[C@H]1CC/C(Cn1cc(-c3cc(C(F)(F)F)cc(C(F)(F)F)c3)nn1)=C\CC[C@@]1(C)O[C@@H]21` the growth was -80.3% (active).
`C#Cc1cccc(Oc2ccc(NC(=O)CCl)cc2)c1` gave a growth of 54.2% [8.25 µM].
In the case of `O=C(CSc1nnc2sc(Nc3cccc(Cl)c3)nn12)c1ccc(F)cc1`, the growth is reported as 95.5%.
